Records with an inconclusive call do not appear. A call without a number means that no potency is given here. The source made the active and inactive calls. Calls come from the whole dose curve; as a rule, active = well fitted activation curve with a large enough effect; inconclusive = small, poorly fitted or top-dose-only effect; inactive = no such curve, though single readings can be large or run the other way.

This test is described as follows: qHTS Assay for NPC1 Promoter Activators: Hit Validation Using Firefly Luciferase Read-Out for Rab9. The settings on record: Huh7 Rab9 promoter firefly luciferase reporter, 24 h; series mostly up to 46.1 µM. The text has this: Niemann Pick Type C (NPC) is a rare neurodegenerative lipidosis that is characterized by lipid storage in the endosomal/lysosomal system. Treatment modalities for this devastating disease are currently non-existent due to the severe obstacles associated with accessing the central nervous system with proteins or genes. The majority of mutations causing NPC disease are missense mutations that are distributed throughout the length of the NPC1 protein, with the most prevalent being the I1061T allele. Although NPC1 mutant proteins may be functional, they are typically trapped in the ER due to misfolding. […] We have developed and optimized a cell based renilla luciferase reporter assay in 1536 well format for the identification of up-regulators of the mutant Rab9 promoter. This assay presents data on the validation of hits from the primary screen, which used a firefly luciferase read-out. NIH Chemical Genomics Center [NCGC] NIH Molecular Libraries Probe Production centers Network [MLPCN] MLPCN Grant: MH089375 Assay Submitter (PI): Yiannis A. Ioannou
Huh7 cells stably expressing NPC promoter-luciferase will be seeded at 1,500 cells/well in 5 uL in 1,536-well white opaque plates with 23 nL/well of compound in DMSO solution. The assay plates will be incubated at 37 deg C for 24 hours, after which 3 uL/well BriteLite plus luciferase detection reagent mixture (Perkin Elmer) will be added. Luminescence signal will be measured in a ViewLux plate reader (Perkin Elmer) after a 10 minute incubation at the room temperature.
In general terms: qHTS replaces the single test concentration by a dilution series.
With `Cc1ccc(NC(=O)COC(=O)C2C3CC4OC(=O)C2C4C3)cc1Cl` (stereo not drawn), the Potency entry is “inactive”. The entry for `COc1ccc([N+](=O)[O-])cc1COc1ccc2c(-c3ccccc3)cc(=O)oc2c1` is “inactive”; for `O=C(NC(=S)Nc1ccc(CN2CCCCC2)cc1)c1cc2ccccc2o1` it is “inactive”. The entry for `COc1ccc(-c2csc(N(CCCN(C)C)C(=O)c3ccccc3C)n2)cc1` is “inactive”; for `N#CC/C(N)=N/NC(=O)CCCNc1ncc(C(F)(F)F)cc1Cl` it is 19900 nM (active). The entry for `CC1CCCN(S(=O)(=O)c2ccc(C(=O)Nc3nnc(-c4ccncc4)o3)cc2)C1` (stereo not drawn) is “inactive”. Regarding `CCc1cc2c(N=Nc3c(O)[nH]c4ccccc34)ncnc2s1`, the Potency entry was “inactive”. As to `Cc1cccc(N2CCN(C(=S)c3ccccc3)CC2)c1`, the Potency result is “inactive”. Under `CCOC(=O)c1ccc(NC(=O)Oc2cc(C)c(Cl)cc2C(C)C)cc1` stands “inactive”; under `CC(C)CC(=O)N1CCN(c2ccc(NC(=O)c3ccco3)cc2)CC1`, “inactive”; under `Cc1ccc(NC(=O)NC(=O)c2ccccc2)cc1F`, 445 nM (active). The entry for `O=C(CSc1nccn1Cc1ccco1)Nc1ccccc1F` is “inactive”; for `O=C(CSc1nnc(-c2ccccc2)o1)Nc1ccccc1F` it is 112 nM (active).

These data come from PubChem BioAssay AID720525 (National Center for Advancing Translational Sciences (NCATS), 2013).
